PubChem BioAssay (NCI)
About 83,000 compounds went through this panel and 20% of them were active in at least one assay; those are over-represented in the sample as a whole.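 Negative percent growth values reflect cell death: -40 means 40% of the cells present at the start died, and -100 means all died.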 Activity calls are given as the source filed them. How the source made its calls: active means growth percent below 10; inactive means the rest.

Columns and labels:
Test in all cases: NCI-60 one-dose screen, 48 h (100 = growth as untreated, 0 = no growth, -100 = all killed)
Settings in all cases: 10 µM unless noted
DU-145 prostate = test system: DU-145 prostate
K-562 leukemia = test system: K-562 leukemia
MALME-3M melanoma = test system: MALME-3M melanoma
MDA-MB-231 breast = test system: MDA-MB-231 breast
RXF 393 renal = test system: RXF 393 renal
SF-268 CNS = test system: SF-268 CNS
SF-295 CNS = test system: SF-295 CNS
SF-539 CNS = test system: SF-539 CNS
UACC-257 melanoma = test system: UACC-257 melanoma
M14 melanoma = test system: M14 melanoma
HCT-15 colon = test system: HCT-15 colon
HT29 colon = test system: HT29 colon
SNB-75 CNS = test system: SNB-75 CNS
SNB-19 CNS = test system: SNB-19 CNS
U251 CNS = test system: U251 CNS
PC-3 prostate = test system: PC-3 prostate
SK-MEL-5 melanoma = test system: SK-MEL-5 melanoma
UACC-62 melanoma = test system: UACC-62 melanoma
LOX IMVI melanoma = test system: LOX IMVI melanoma
SK-MEL-28 melanoma = test system: SK-MEL-28 melanoma

Measured: growth

COC(=O)C1=C(C(=O)ON)C2C=CC1(C(Cc1ccccc1)Nc1ccccc1)O2 (stereo not given)
active: K-562 leukemia -1.55% | MALME-3M melanoma -74% | HCT-15 colon -53.8%
inactive: DU-145 prostate 73.9% | MDA-MB-231 breast 103% | RXF 393 renal 92.1% | SF-268 CNS 95% | SF-295 CNS 103% | SF-539 CNS 90% | UACC-257 melanoma 87.8% | M14 melanoma 76.3% | HT29 colon 37.9% | SNB-75 CNS 106% | SNB-19 CNS 106% | U251 CNS 94.6% | PC-3 prostate 100% | SK-MEL-5 melanoma 104% | UACC-62 melanoma 89.9% | LOX IMVI melanoma 75.8% | SK-MEL-28 melanoma 65.4%

O=S(=O)(NCCNc1nccc(-c2c(-c3cccc(F)c3)nc3sccn23)n1)c1ccc(Br)cc1
inactive: DU-145 prostate 52.5% | K-562 leukemia 38.7% | MALME-3M melanoma 71.1% | MDA-MB-231 breast 69.7% | RXF 393 renal 72.7% | SF-268 CNS 53% | SF-295 CNS 58.7% | SF-539 CNS 76.4% | UACC-257 melanoma 82% | M14 melanoma 52.3% | HCT-15 colon 29.2% | HT29 colon 28.2% | SNB-75 CNS 75.3% | SNB-19 CNS 59.3% | U251 CNS 53.4% | PC-3 prostate 51% | SK-MEL-5 melanoma 31.5% | UACC-62 melanoma 35.8% | LOX IMVI melanoma 38.5% | SK-MEL-28 melanoma 69.1%

CCCCCCNC(=O)Nc1ccc2cc3ccc(NC(=O)NCCCCCC)cc3nc2c1
active: K-562 leukemia -29.6% | MALME-3M melanoma -35.7% | MDA-MB-231 breast -23.6% | RXF 393 renal -47.7% | SF-268 CNS -62.8% | SF-295 CNS -47.5% | SF-539 CNS -77.1% | SNB-75 CNS -16.3% | SNB-19 CNS -47.9% | U251 CNS -89.1% | SK-MEL-5 melanoma 3.38% | UACC-62 melanoma -79% | LOX IMVI melanoma -79.7% | SK-MEL-28 melanoma -65.4%
inactive: DU-145 prostate 21.7% | UACC-257 melanoma 72.6% | M14 melanoma 28.5% | HCT-15 colon 88.7% | HT29 colon 20.2% | PC-3 prostate 21.5%

Nc1c(C(=O)Nc2cccc3cnccc23)sc2nc3c(cc12)CN(Cc1ccccc1)CC3
inactive: DU-145 prostate 109% | K-562 leukemia 96.5% | MALME-3M melanoma 101% | MDA-MB-231 breast 89.1% | RXF 393 renal 103% | SF-268 CNS 103% | SF-295 CNS 106% | SF-539 CNS 107% | UACC-257 melanoma 124% | M14 melanoma 102% | HCT-15 colon 107% | HT29 colon 108% | SNB-75 CNS 96.5% | SNB-19 CNS 99.6% | U251 CNS 108% | PC-3 prostate 91.3% | SK-MEL-5 melanoma 98.8% | UACC-62 melanoma 96.4% | LOX IMVI melanoma 103% | SK-MEL-28 melanoma 111%

N#Cc1cccc(-c2ccc3c(c2)NC(=O)/C3=C\c2ccc[nH]2)c1
inactive: DU-145 prostate 92.8% | K-562 leukemia 18.8% | MALME-3M melanoma 51.6% | MDA-MB-231 breast 33.5% | RXF 393 renal 73.3% | SF-268 CNS 95.6% | SF-295 CNS 78.7% | SF-539 CNS 71.8% | UACC-257 melanoma 67.6% | M14 melanoma 56.4% | HCT-15 colon 14.3% | HT29 colon 53.7% | SNB-75 CNS 58.2% | SNB-19 CNS 91.2% | U251 CNS 92.8% | PC-3 prostate 70.2% | SK-MEL-5 melanoma 36.6% | UACC-62 melanoma 42.7% | LOX IMVI melanoma 66.1% | SK-MEL-28 melanoma 83.5%

CC(=O)Nc1cccc(-c2ccc3c(c2)NC(=O)/C3=C\c2ccc[nH]2)c1
inactive: DU-145 prostate 57.4% | K-562 leukemia 12.3% | MALME-3M melanoma 71.7% | MDA-MB-231 breast 34.9% | RXF 393 renal 54.3% | SF-268 CNS 67.5% | SF-295 CNS 32.6% | SF-539 CNS 28.1% | UACC-257 melanoma 73.2% | M14 melanoma 39.1% | HCT-15 colon 27.2% | HT29 colon 25.6% | SNB-75 CNS 53.3% | SNB-19 CNS 69.1% | U251 CNS 45.6% | PC-3 prostate 63.8% | SK-MEL-5 melanoma 61.1% | UACC-62 melanoma 48.5% | LOX IMVI melanoma 35.9% | SK-MEL-28 melanoma 68.3%

CCCC/C=N/NC(=S)NCc1ccccc1
inactive: DU-145 prostate 106% | K-562 leukemia 91.7% | MALME-3M melanoma 97% | MDA-MB-231 breast 98.8% | RXF 393 renal 106% | SF-268 CNS 102% | SF-295 CNS 102% | SF-539 CNS 94% | UACC-257 melanoma 91.2% | M14 melanoma 87.4% | HCT-15 colon 95.8% | HT29 colon 101% | SNB-75 CNS 86% | SNB-19 CNS 95.9% | U251 CNS 97.1% | PC-3 prostate 86.1% | SK-MEL-5 melanoma 97.1% | UACC-62 melanoma 93.8% | LOX IMVI melanoma 97.3% | SK-MEL-28 melanoma 98.2%

COc1cc2oc(-c3cccc(C(=O)Nc4ccc5c(c4)OCO5)c3)cc(=O)c2c(O)c1OC
inactive: DU-145 prostate 80.4% | K-562 leukemia 94.5% | MALME-3M melanoma 88.1% | MDA-MB-231 breast 68.1% | RXF 393 renal 81.5% | SF-268 CNS 58.7% | SF-295 CNS 92.1% | SF-539 CNS 88.8% | UACC-257 melanoma 78.2% | M14 melanoma 89.7% | HCT-15 colon 93.6% | HT29 colon 76.3% | SNB-75 CNS 84.6% | SNB-19 CNS 72.1% | U251 CNS 55.8% | PC-3 prostate 72.3% | SK-MEL-5 melanoma 84% | UACC-62 melanoma 81.4% | LOX IMVI melanoma 88.2% | SK-MEL-28 melanoma 89.8%
